# From PubChem BioAssay
# This is a sample that favours compounds with a hit; in the whole collection about 1.3% have one here.
# AI-2 QS mod = modulates the Vibrio harveyi AI-2 quorum sensing system. actives 0.4% (n = 300,000). Vibrio harveyi JMH597 AI-2 luminescence/OD600 ratio, 9 h; hits give low values; strain lacks LuxN and CqsS sensors; 0 = neutral-control median. AID 2094. activity change, % at 7.5 µM; in the data active = activity change below about -75%, passing the limit was not always enough; inconclusive = no clear call, values can overlap the other calls;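 also: luminescence divided by OD600 gain over 9 h not by final OD600 alone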
# HIF activator = HIF pathway transcriptional activation. U2OS HRE-luciferase reporter, luminescence; normalized: DMSO 0%, desferrioxamine 100%. activation, % at 7.5 µM (by protocol). actives 0.32% (n = 300,000). AID 1910;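 active = mean activation of at least 10% of the iron chelator positive control signal, with at least half of replicates also reaching 10%; inconclusive = mean and replicate majority disagree about reaching 10%; inactive = mean and most replicates under 10%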
# PGC1a acetyl inh = PGC1a acetylation modulation, inhibitor mode | U2OS PGC1a acetylation, AlphaScreen anti-acetyl-lysine; with virally co-expressed GCN5 acetyltransferase | inhibition, % at 15.6 µM | actives 0.17% (n = 350,000) | AID 651687;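 active = every replicate shows inhibition of at least 40%; inconclusive = mean inhibition at least 40% but some replicate below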;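 also: 0% = neutral control wells and 100% = positive control wells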
# C2C12 statin = suppression of simvastatin myotoxicity | actives 0.78% (n = 330,000) | rescue of ATP level, % at 7.49 µM | C2C12 myotubes + simvastatin, ATP luminescence, 48 h; scaled: DMSO 0, geranylgeraniol control 100;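 active = mean ATP rescue above about 67%, or every replicate alone reaching that limit, limit read from the data, passing the limit was not always enough; inconclusive = no clear call, values can overlap the other calls; inactive = mean under the limit and some replicate under it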;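 also: myotubes were challenged with 10 µM simvastatin during compound exposure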
# Rce1 inh = inhibitors of yeast Ras-converting enzyme. Q03530. yeast membranes, quenched prenylated peptide cleavage fluorescence. calls only. actives 0.27% (n = 290,000). AID 2563;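 active = fall in fluorescence gain of 50% or more versus controls, with final raw signal at or below 3038400; inconclusive = same 50% fall but final raw signal above 3038400; inactive = fall in fluorescence gain under 50%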;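 also: plate controls were neutral control wells for no effect and wells lacking membranes for full effect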
# Target sequence (Q03530 whole entry, looked up): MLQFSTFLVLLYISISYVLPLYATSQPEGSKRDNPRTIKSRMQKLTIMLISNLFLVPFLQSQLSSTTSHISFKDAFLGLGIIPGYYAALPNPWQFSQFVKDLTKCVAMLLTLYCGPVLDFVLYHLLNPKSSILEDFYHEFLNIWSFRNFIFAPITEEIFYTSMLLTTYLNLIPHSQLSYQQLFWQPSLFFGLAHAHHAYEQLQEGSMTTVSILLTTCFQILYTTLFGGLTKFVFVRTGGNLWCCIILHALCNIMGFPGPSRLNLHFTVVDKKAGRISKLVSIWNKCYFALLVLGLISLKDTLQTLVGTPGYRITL
# * marks the source's active call; other numbers are inactive results; i = inactive; ? = inconclusive; · = no result shown; + = active, no number.
SMILES,AI-2 QS mod,HIF activator,PGC1a acetyl inh,C2C12 statin,Rce1 inh
CCCN1[C@@H]2c3ccc(C4=CCCCC4)c(=O)n3C[C@@H]2[C@@H](CO)[C@@H]1C(=O)OC,·,·,·,22,·
CC(C)c1cn([C@H]2C[C@@H]3O[C@H](CO)CC[C@@H]3O[C@@H]2CCc2ccc(-c3ccccc3)cc2)nn1,·,·,-2,·,·
CCCC(=O)Nc1ccc2c(c1)OC[C@H](C)N(CCC(F)(F)F)C[C@H](C)[C@@H](OC)CN(C)C2=O,·,·,3,·,·
CC(C)c1ccc(NC(=O)CSc2nc3ccsc3c(=O)n2Cc2ccc(C(=O)O)cc2)cc1,17,0,59*,7,i
CC(=O)c1ccc(Oc2ccc(C(=O)c3ccc(C)c(C)c3)cc2[N+](=O)[O-])cc1,15,0,·,-92,i
Oc1ccc(C=NNc2nc3ccccc3s2)c(O)c1,·,·,3,117*,·
c1ccc(CN2C3=NCCCN3c3ccccc32)cc1,9,0,-9,79*,i
O=C(O)c1ccc(N/N=C/c2ccncc2)cc1,15,1,·,·,i
COc1ccc(S(=O)(=O)N(C)C[C@H]2Oc3ccc(NC(=O)CCCCCC(=O)Nc4ccccc4N)cc3C(=O)N([C@@H](C)CO)C[C@@H]2C)cc1,·,·,-9,·,·
COc1ccc(CN2C(C)C3C(C)=CC2C2C(=O)N(C)C(=O)C32)cc1 (configuration not stated),·,·,9,·,·
Cc1cc(NC(=O)COC(=O)C2CCN(C(=O)c3ccc(Cl)cc3)CC2)no1,27,-8,-2,111*,i
O=C(CN1CCOCC1)N[C@@H]1CC[C@H](CCNC(=O)C2CCC2)O[C@H]1CO,·,·,3,-4,·
CC(C)c1ccc(NC(=O)[C@H](Cc2c[nH]c3ccccc23)NC(=O)[C@@H]2Cc3ccccc3CN2)cc1,11,-2,3,-1,·
O=C(COc1ccc(Cl)cc1)Nc1nnc(S(=O)(=O)N2CCCCCC2)s1,-37,0,-1,77*,i
c1cncc(Oc2cccc(Oc3cccnc3)c2)c1,·,·,-7,108*,·
CCS(=O)(=O)c1ccc(-c2cccc(NC(=O)COc3ccc(Cl)cc3)c2)nn1,30,0,9,-9,i
O=C(CSc1nnc2ccccn12)NNC(=O)c1cccc(Cl)c1,·,·,0,113*,·
C[C@H](CO)N1C[C@H](C)[C@H](CN(C)Cc2ccc(Oc3ccccc3)cc2)Oc2c(NS(=O)(=O)c3ccc(Cl)cc3)cccc2C1=O,·,·,0,80*,·
CCOC(=O)c1cc(-c2ccccc2)sc1NC(=O)C(C)Sc1nnnn1C (configuration not stated),22,0,-23,13,+
Cc1cc(C)c(NC(=O)COc2nncc3ccccc23)c(C)c1,16,0,4,0,i
Cc1cc(NC(=O)c2ccc(N3C(=O)CCC3=O)cc2)no1,5,-1,6,115*,i
CO[C@@H]1CN(C)C(=O)c2cc(NC(=O)C3CC3)ccc2OC[C@H](C)N(Cc2ccc(F)cc2)C[C@H]1C,·,·,·,1,·
c1ccc(CC[C@@H]2CC[C@@H](CCc3ccccc3)N2)cc1,·,·,-10,47,·
CC(C)n1c(=S)[nH]c2ccccc2c1=O,-4,0,6,-40,i
O=C(Nc1ccc2c(c1)OCCO2)C1CCN(C(=O)c2ccc(Br)cc2)CC1,15,-1,-9,3,i
SMILES,AI-2 QS mod,HIF activator,PGC1a acetyl inh,C2C12 statin,Rce1 inh
Cc1ccc(S(=O)(=O)N(C)C[C@@H]2Oc3ncc(-c4ccncc4)cc3C(=O)N([C@H](C)CO)C[C@H]2C)cc1,·,·,-8,·,·
CO[C@H]1CN(C)C(=O)c2cc(NC(C)=O)ccc2OC[C@H](C)N(CCC(F)(F)F)C[C@@H]1C,·,·,-19,-12,·
CCCC(=O)Nc1ccc2c(c1)C(=O)N(C)C[C@H](OC)[C@@H](C)CN(Cc1nccs1)[C@@H](C)CO2,·,·,4,-16,·
O=C(C[C@H]1CC[C@H](NC(=O)Nc2ccc(C(F)(F)F)cc2)[C@H](CO)O1)NCc1cc(F)cc(F)c1,·,·,-3,2,·
CN(C[C@H]1[C@H](c2ccccc2)[C@@H](CO)N1CC1CC1)C(=O)c1cccc(F)c1,·,·,6,-2,·
CC(CCc1ccccc1)NC(=O)CN1CCN(Cc2ccccc2)C1=O (configuration not stated),9,0,-4,0,i
Cc1cccc(C(=O)Nc2nnc(-c3ccc(C(C)(C)C)cc3)s2)c1,25,-1,-5,83*,i
CCOC(=O)/C(=C\c1ccccc1)C(=O)c1cc(C(C)=O)c(Nc2ccccc2)s1,21,1,9,33,i
COc1ccc(C#Cc2c(-c3ccsc3)oc3ccc(N4CCOCC4)cc23)cc1,-5,0,-4,-4,i
C[C@H](CO)N1C[C@H](C)[C@H](CN(C)Cc2ccccc2)OCCCC[C@H](C)Oc2ccc(NS(=O)(=O)c3ccc(Cl)cc3)cc2C1=O,·,·,-7,·,·
Cc1nc2c(C(=O)NCc3ccco3)cnn2c(C)c1Cc1ccc(F)cc1Cl,5,0,7,42,i
CCCn1c2ccccc2c2cnn(CC(=O)NC3CCCC(C)C3C)c(=O)c21 (configuration not stated),29,13*,-4,4,i
O=C(NCCCN1CCc2ccccc2C1)Nc1ccc(Cl)cc1,0,0,-21,87*,i
CCOC(=O)C(CC)(CC)C(=O)/C=C/c1ccc(Br)cc1,31,0,57*,-8,i
COc1ccc(C(N)CCc2ccc(C)o2)cc1 (configuration not stated),5,0,-2,137*,i
CC(C)c1ccc(NS(=O)(=O)c2ccc(Cl)nc2)cc1,-92*,·,·,·,i
C/C=C/c1ccc(OCCCNC2CCCC2)c(OC)c1,15,-1,-1,-32,i
CCCCOc1ccc(Cc2c(COCC)[nH]c(=S)[nH]c2=O)cc1,-33,-1,5,-4,+
COc1ccc(-c2cc(OC)c3ccccc3n2)cc1,24,·,-2,·,i
C=C1C(=O)[C@]23C[C@H]1CCC2[C@@]1(C)C(C[C@@H]3O)[C@](C)(C(=O)OC)CC[C@@H]1O (some centres not stated),·,·,92*,29,·
COc1cccc(-n2c(SCC(=O)N3CCOCC3)nc3c([nH]c4ccccc43)c2=O)c1,16,457*,-2,9,i
